Laboratory results published in PubChem BioAssay (NCATS).
Inconclusive results are not listed. Calls of active or inactive are those of the source. Calls follow the shape of the full dose curve.

molecular target: Atrial natriuretic peptide receptor 1 (Homo sapiens) (UniProt P16066); test: Natriuretic polypeptide receptor (hNpr1) antagonism - Pilot CMLD screen (AID 1347052); conditions: HEK293 hNpr1 GloSensor cGMP luminescence, ANP-stimulated; series mostly up to 9.22 µM
Procedure: In order to identify small molecular compounds that inhibit the hNpr1 receptor we developed a high-throughput assay to measure inhibition of the guanylate cyclase activity of the receptor. cGMP production was measured using a circular permutated Firefly luciferase (FLuc) enzyme functionally linked to the cGMP binding domain of human phosphodiesterase 5 (GloSensor technology pGS-40F, (Fan, F. et al. 2008). The cGMP-sensor was expressed in human embryonic kidney 293 (HEK-293) cells and FLuc activity was measured after stimulation with hNrp agonist peptide. hNrp agonists activates the receptor's associated guanylyl cyclase (GC) domain producing cGMP which then binds to the GloSensor resulting in FLuc activation, the enzymatic activity of which can be measured as bioluminescence with addition of luciferin substrate.
This assay was initially piloted by testing with a small library of specialty compounds.
PROTOCOL TABLES (as described by Inglese J, Shamu CE and Guy RK. 2007)
SEQUENCE No. (e.g., 1, 2, 3, etc.); […] (e.g., Cells, Incubation, Reagent, etc.); VALUE and DESCRIPTION.
1. Cells. Seed 1500 HEK293 cGMP-sensor cells expressing hNpr1 per well in 4uL into Greiner 1536-well white/solid bottom high base, tissue culture-treated plates.
2. Incubation. Incubate plated cells at 37C in 5% CO2, 95% RH overnight.
3. Reagent. Add 1uL per well GloSensor reagent from Promega (2% final concentration) or CO2 independent media vehicle control to respective columns of Greiner 1536-well plates.
4. Incubation. Incubate plated cells at room temperature for 2 h, protect from light.
5. Compounds. Library compounds and A-71915 control added at 23 nL per well, transferred by Pin Tool.
6. Incubation. Incubate plated cells for 30 min. at room temperature, protect from light.
7. Detector. GloSensor baseline pre-read luminescence measured using CCD-based camera (Viewlux).
8. Compound. Add 1uL of hNppA peptide to 0.1 nM final concentration to stimulate hNpr1 or CO2 independent media as vehicle control.
9. Incubation. Incubate treated cells at room temperature for 20 min., protect from light.
10. Detector. GloSensor post-hNppA luminescence measured using CCD-based camera (Viewlux).
NOTES (numbers refer to Sequence numbers above)
1. HEK293 cells expressing hNpr1 and GIP/pGS-40F grown to 85-95% confluence (48-72 h) in T175 culture flasks (CO2 independent media supplemented with 10% FBS, 1% Pen/Strep antibiotics and 1 ug/mL puromycin). Trypsinize and harvest cells from T175 culture flasks and filter through 40 um cell strainer. Cells counted with Invitrogen Countess (30,000,000 - 50,000,000 cells/flask). Cells diluted to a final concentration of 375 cells/uL in CO2 independent media and a Millipore multidrop used to dispense 1500 cells per well (4uL/well) into 13 1536-well Greiner White/Solid bottom, high base tissue-culture treated (TC) plates and one Aurora 1536-well Black/Clear bottom, low base, TC plate (for visual inspection of cell health throughout the duration of the assay).
2. Cells incubated overnight at ambient temperature, 24 h. at 37C in 95% RH incubator protected from light, covered with metal lid with gas-exchange holes.
3. Prepare GloSensor Reagent (Promega): Reconstitute GloSensor luciferase substrate by adding 8.2mL Hepes buffer to 250mg substrate, mix well, protect from light and stored at -80C. Prepare a fresh 12% GloSensor solution in CO2 independent supplemented plating media (see above). Mix well and store at ambient temperature, protected from light. 1uL 12% GloSensor Luciferase Reagent added (2% final concentration) to respective columns of 13 x 1536-well Greiner plate with BioRaptr, 1uL CO2 independent plating media added to respective columns as vehicle control with BioRaptr.
4. Cells incubated for 2 h. at ambient temperature, protected from light with metal lid with gas-exchange holes.
5. A-71915 stock solution prepared (10 mM in DMSO). […]

Chain of Atrial natriuretic peptide receptor 1 (Homo sapiens) (P16066 whole entry, looked up, the tested form may be a part): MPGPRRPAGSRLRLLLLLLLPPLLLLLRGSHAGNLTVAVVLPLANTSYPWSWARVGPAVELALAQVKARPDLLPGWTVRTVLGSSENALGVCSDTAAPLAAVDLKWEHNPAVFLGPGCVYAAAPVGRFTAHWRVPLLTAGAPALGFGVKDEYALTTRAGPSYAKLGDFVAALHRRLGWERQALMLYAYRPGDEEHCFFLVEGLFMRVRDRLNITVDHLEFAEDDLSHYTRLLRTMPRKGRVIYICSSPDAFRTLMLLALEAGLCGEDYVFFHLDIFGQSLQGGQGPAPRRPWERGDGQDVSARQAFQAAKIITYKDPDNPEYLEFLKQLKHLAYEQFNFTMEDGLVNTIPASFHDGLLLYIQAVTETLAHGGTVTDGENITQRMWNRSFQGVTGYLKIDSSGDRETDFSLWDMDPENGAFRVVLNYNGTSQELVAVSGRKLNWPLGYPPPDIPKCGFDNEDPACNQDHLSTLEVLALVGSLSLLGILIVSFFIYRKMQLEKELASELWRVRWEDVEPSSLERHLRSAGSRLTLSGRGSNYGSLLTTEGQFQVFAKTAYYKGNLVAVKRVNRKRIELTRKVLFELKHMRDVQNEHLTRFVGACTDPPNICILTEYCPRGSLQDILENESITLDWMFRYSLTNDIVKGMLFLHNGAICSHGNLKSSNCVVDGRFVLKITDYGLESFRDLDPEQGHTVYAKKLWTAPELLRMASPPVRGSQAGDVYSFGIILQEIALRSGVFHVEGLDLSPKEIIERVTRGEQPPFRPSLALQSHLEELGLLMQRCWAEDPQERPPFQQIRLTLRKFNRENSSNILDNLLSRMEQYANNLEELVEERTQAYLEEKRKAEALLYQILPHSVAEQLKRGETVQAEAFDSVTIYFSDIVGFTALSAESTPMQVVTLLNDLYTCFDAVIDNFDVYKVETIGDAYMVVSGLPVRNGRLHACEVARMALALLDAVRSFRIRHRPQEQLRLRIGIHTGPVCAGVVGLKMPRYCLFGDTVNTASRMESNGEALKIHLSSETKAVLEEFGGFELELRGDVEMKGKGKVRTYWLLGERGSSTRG

Potency, inactive:
Cc1cc2c(nc1C)CCCCN2C[C@H](C)ON=C[C@@H](C)[C@H](OCc1ccccc1)C(C)C, COC(=O)[C@@H]1[C@@H](c2ccccc2)NC(=O)N(Cc2ccccc2)[C@@H]1C, COCC=CC1=CC2=CC(=O)C(C)(OC(=O)c3cnc4ccccc4n3)C(=O)C2=CN1CCCCO (stereo not given), CCN1C(=S)NC(c2cccc(F)c2)C(C(=O)OC)=C1C (stereo not given), CC(=O)O[C@H](C(=O)O[C@@H]1C[C@@H](CCC[C@H]2O[C@H](C(=O)OC(C)C)CC[C@@H]2C)O[C@@H](CC#N)C1)c1ccccc1, COc1cccc([C@@H]2Oc3ccc(Br)cc3C[C@@H]2OC(=O)N[S+](=O)([O-])c2ccc(C)cc2)c1, FC(F)(F)c1cc(NC(=S)NC(c2ccccc2)c2ccccc2)cc(C(F)(F)F)c1, COc1cccc(CO[C@H]2C=C[C@@H](c3ccccc3)O[C@H]2CO)c1, COc1ccc(-c2nc3c(c4c2C[C@H](c2ccccc2)OC4)CN(C(=O)NCc2ccco2)CC3)c(C)c1, COC(=O)N[C@H](c1ccccc1)C(C(=O)OC)C(=O)OC, C#CCCCON=C1C[C@@H](O)[C@H](O)[C@H]2[C@@H]3C(=O)N(C[C@@H]4CCCO4)C(=O)[C@@H]3CC[C@@H]12, COc1ccc([C@]23Cc4cc(C#N)ccc4[C@H](O2)c2c(c4ccc(OC)cc4oc2=O)O3)cc1, COc1cc(O)c(C(=O)C=Cc2ccccc2)c(O)c1, CC1(OC(=O)CCc2ccccc2)C(=O)C=C2C=C(c3ccc(C#N)cc3)N(C(CO)CO)C=C2C1=O (stereo not given), CCCCCCCc1cc2ccccc2c(=O)o1, C=CC[C@@H]1C=C[C@H](ON=C(C)CCN2CCCCc3nc(C)c(C)cc32)[C@H](CO)O1, COc1ccc(COC(=O)NN=C2C[C@@H](O)[C@@H](O)[C@@H]3[C@H]4C(=O)N(c5cccc(Oc6ccccc6)c5)C(=O)[C@@H]4CC[C@H]23)cc1, COC1=C[C@H](C(=O)NCc2ccc(Br)cc2)[C@H](C)[C@@H](c2ccccc2)CC1=O, COC(=O)N[C@@H](c1ccccc1)[C@]1(C(C)=O)CCCC1=O, Cc1cc2c(nc1C)CCCN2CC(O)CN1CCN(C)CC1 (stereo not given), COc1ccc(O[C@H]2C=C[C@@H](c3ccccc3)O[C@H]2COC(=O)CCC(C)=NOC[C@@H](C)[C@H](OCc2ccccc2)C(C)C)cc1, C=CCN1c2ccccc2[C@]23CCC(=O)N(CCc4ccccn4)C2=NC(C(=O)OC)=C(C(=O)OC)[C@H]13, CC(C)=CCN1C(=O)[C@]2(OCCC=C[C@H]2C)c2c(Br)cccc21, C=CCCC1(CCC)C(=O)C(=C(O)c2ccccc2)C(=O)C(CCC)=C1OC (stereo not given), COC(=O)CC=C[C@@H](C)[C@@H](C=NO[C@H](C)CN1CCCc2nc(C)c(C)cc21)N[S+](=O)([O-])c1ccc(C)cc1, C[C@H]1Cc2c(COc3ccccc3)nc3c(c2CO1)CN(C(=O)C1CCCCC1)CC3, COC(=O)c1ccc(CN2C(=O)[C@]3(O[C@H](C)CC4=CCCC43)c3c(Br)cccc32)cc1 (stereo not given in full), C=CCCN1C(=O)NC(c2ccccc2)C(C(=O)OC)=C1C (stereo not given), CC(=O)C1=C(C)N(CCC=Cc2ccccc2)C(=O)NC1c1ccccc1 (stereo not given), COC(=O)[C@H]1O[C@@H](c2c(OC)c(OC)c(C)c(OC)c2OC)[C@H](C)[C@@H](O)[C@@H]1C, C=CCN1C(=O)[C@]2(O[C@H](C)CC3=CCCC32)c2c(Br)cccc21 (stereo not given in full), O=C1C2=C(C(=O)c3ccccc31)[C@H]1O[C@](CCCCN3C(=O)c4ccccc4C3=O)(Cc3ccccc31)O2, COc1cc(CCN2C(=O)NC(c3ccccc3)C(C(C)=O)=C2C)cc(OC)c1OC (stereo not given), CC1(C)O[C@H]2O[C@H]([C@H](O)CON=C3[C@H]4CCn5c(=O)n(-c6ccccc6)c(=O)n5[C@@H]4[C@H](O)[C@@H]4O[C@H]34)[C@H](O)[C@@H]2O1, C=C[C@H](C)[C@](C)(O)c1ccccc1, COCCN1C(=O)C2=C(C1=O)C1N(C)c3ccccc3[C@@]13C[C@@H](CO)N(C(=O)c1ccc(Br)cc1)C3=N2 (stereo not given in full), COCCN1C(=NCC(C)C)NC(c2ccccc2)C(C(=O)OC)=C1C (stereo not given), COC(=O)CCCC1=CC2=C(c3ccccc3)C(=O)C(C)(OC(=O)C3CCCC3)C(=O)C2=CN1Cc1ccc(OC)cc1 (stereo not given), C[C@@H]1C=CCCO[C@]12C(=O)Nc1ccc(O)cc12, CC=C[C@@H]1Oc2ccc(OC)cc2N2C(=O)[C@H](C)[C@@H](OCOC)[C@H]12
